Test results taken from PubChem BioAssay (NCATS).
Results filed as inconclusive are left out. Where a call stands in place of a potency, no number is given. Calls of active or inactive are those of the source. The call rests on the fitted dose curve; in most records, active means well fitted cell-killing curve with a large enough effect; inconclusive means small, poorly fitted or top-dose-only effect, or effect the other way; inactive means no such curve, though single readings can be large or run the other way.

Experiment: Quantitative High-Throughput drug screen in 47 multiple myeloma cell lines against the NCATS MIPE library collection: ARP1_JJKsccF8 cell viability assay (AID 1918928; further: nearly all actives have a fitted effect of over 40% in size)
Settings: ARP1 myeloma cells viability, CellTiter-Glo ATP, 48 h; series mostly up to 45.8 µM
How it was run: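 Myeloma cells at 500 per well in 1536-well format treated with MIPE 4.0 library by pin transfer for 48 h at 37C, 5% CO2. Viability from ATP luminescence (CellTiter-Glo), normalized to DMSO (100%) and media-only (0%) wells.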
Potency means the concentration at half of the fitted maximal effect.

Compound | Potency
Cc1cc(Nc2nc(N[C@@H](C)c3ccc(F)cc3)c(C#N)cc2F)n[nH]1 | 1050 nM (active)
COc1cccc(-c2ccc(NC(=O)C3=C(C(=O)O)CCC3)c(F)c2)c1 | 16600 nM (active)
CC(C)c1cc(-c2n[nH]c(=O)n2-c2ccc3c(ccn3C)c2)c(O)cc1O | 29.6 nM (active)
Nc1nccc(Oc2ccc(NC(=O)c3c[nH]cc(-c4ccc(F)cc4)c3=O)cc2F)c1Cl | 14800 nM (active)
Clc1cccc(-c2nnnn2Cc2cccnc2)c1Cl | inactive
COc1ccc2c(c1)CC[C@@H](CN(C)CC(=O)O)[C@H]2c1ccccc1 | 3320 nM (active)
Cc1cn2cc(C(=O)N(C)CCO)cc(N[C@@H]3CCOc4cccc(C)c43)c2n1 | inactive
Cn1c(=O)n(-c2ccc(C(C)(C)C#N)cc2)c2c3cc(-c4cnc5ccccc5c4)ccc3ncc21 | 18.7 nM (active)
CC1(C)CC(=O)c2c(C(F)(F)F)nn(-c3ccc(C(N)=O)c(NC4CCC(OC(=O)CN)CC4)c3)c2C1 (configuration not stated) | 235 nM (active)
C=CC(=O)Nc1cccc(Oc2nc(Nc3ccc(N4CCN(C)CC4)cc3)ncc2Cl)c1 | 13200 nM (active)
OCc1ccc(-c2ccc(-c3ccc(CO)s3)o2)s1 | 18700 nM (active)
Clc1ccc2ncc(-c3cccc(NC4CNC4)n3)n2c1 | 23500 nM (active)
CC1(C)CCC(c2ccc(Cl)cc2)=C(CN2CCN(c3ccc(C(=O)NS(=O)(=O)c4ccc(N[C@H](CCN5CCOCC5)CSc5ccccc5)c(S(=O)(=O)C(F)(F)F)c4)cc3)CC2)C1 | 13200 nM (active)

Experiment: Quantitative High-Throughput drug screen in 47 multiple myeloma cell lines against the NCATS MIPE library collection: ARD_JJKsccE7 cell viability assay (AID 1918929)
Settings: ARD myeloma cell line viability, CellTiter-Glo, 48 h; series mostly up to 45.8 µM
How it was run: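 Myeloma cells (500 per well) were exposed to MIPE 4.0 compounds by pin transfer and incubated 48 hours at 37C, 5% CO2. Viability was read as ATP by CellTiter-Glo luminescence, normalised to DMSO (100%) and media-only (0%) wells.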

Compound | Potency
Cc1cc(Nc2nc(N[C@@H](C)c3ccc(F)cc3)c(C#N)cc2F)n[nH]1 | 332 nM (active)
CC(C)Nc1cc(C(F)(F)F)cc2nc(NC(=O)c3cccnc3)nn12 | inactive
CC(C)c1cc(-c2n[nH]c(=O)n2-c2ccc3c(ccn3C)c2)c(O)cc1O | 16.6 nM (active)
Nc1nccc(Oc2ccc(NC(=O)c3c[nH]cc(-c4ccc(F)cc4)c3=O)cc2F)c1Cl | 6620 nM (active)
COc1cc(-c2nn(C3CCC(N4CCN(C(C)=O)CC4)CC3)c3ncnc(N)c23)ccc1NC(=O)c1cc2ccccc2n1C (configuration not stated) | 372 nM (active)
Clc1cccc(-c2nnnn2Cc2cccnc2)c1Cl | inactive
CCNC(=O)Nc1ccc2ncc(Nc3ccc(C)cc3)nc2n1 | 3720 nM (active)
COc1ccc2c(c1)CC[C@@H](CN(C)CC(=O)O)[C@H]2c1ccccc1 | 1320 nM (active)
CN(C)CC(C)(C)CNc1nn2c(-c3ccccc3)nnc2cc1C1CCC1 | inactive
NC(=O)c1c(OCc2c(F)cc(Br)cc2F)nsc1NC(=O)NCCCCN1CCCC1 | inactive
CC1(C)CC(=O)c2c(C(F)(F)F)nn(-c3ccc(C(N)=O)c(NC4CCC(OC(=O)CN)CC4)c3)c2C1 (configuration not stated) | 93.5 nM (active)
C=CC(=O)Nc1cccc(Oc2nc(Nc3ccc(N4CCN(C)CC4)cc3)ncc2Cl)c1 | 16600 nM (active)
Nc1cccc(-c2cc3c(Oc4cccc(O)c4)ncnc3[nH]2)c1 | inactive
O=c1c2ccccc2nc2n1CCc1c-2[nH]c2ccccc12 | inactive
C[C@]12CC[C@H](O)CC1=CCC1C2CC[C@]2(C)C(n3cnc4ccccc43)=CCC12 (some centres not stated) | inactive
OCc1ccc(-c2ccc(-c3ccc(CO)s3)o2)s1 | inactive
CC1(C)CCC(c2ccc(Cl)cc2)=C(CN2CCN(c3ccc(C(=O)NS(=O)(=O)c4ccc(N[C@H](CCN5CCOCC5)CSc5ccccc5)c(S(=O)(=O)C(F)(F)F)c4)cc3)CC2)C1 | 2640 nM (active)
CC(C)c1noc(N2CCC(COc3ccc(-c4ccc(S(C)(=O)=O)cc4)nc3)CC2)n1 | inactive
CS(=O)(=O)c1ccc(-c2cnc(N)c(C(=O)Nc3ccccc3)n2)cc1 | inactive
NCC(=O)Nc1ccc(-n2nc(C(F)(F)F)cc2-c2ccc3c(ccc4ccccc43)c2)cc1 | 148 nM (active)
O=C(O)CCCc1c[nH]c2ccccc12 | inactive
NC1(Cc2ccc(Cl)cc2)CCN(c2ncnc3[nH]ccc23)CC1 | 935 nM (active)

Experiment: Quantitative High-Throughput drug screen in 47 multiple myeloma cell lines against the NCATS MIPE library collection: Karpas620_DSMZ cell viability assay (AID 1918959); further: nearly all actives have a fitted effect of over 30% in size
Settings: Karpas620 myeloma viability, CellTiter-Glo ATP luminescence, 48 h; series mostly up to 45.8 µM
How it was run: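 Luminescent ATP measurement with CellTiter-Glo gives viability, scaled between DMSO-only wells (100%) and media-only wells (0%). Cells, 500 per well, faced library compounds for 48 hours at 37C.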

Compound | Potency
Cc1cc(Nc2nc(N[C@@H](C)c3ccc(F)cc3)c(C#N)cc2F)n[nH]1 | 296 nM (active)
COc1cccc(-c2ccc(NC(=O)C3=C(C(=O)O)CCC3)c(F)c2)c1 | inactive
CC(C)Nc1cc(C(F)(F)F)cc2nc(NC(=O)c3cccnc3)nn12 | inactive
CC(C)c1cc(-c2n[nH]c(=O)n2-c2ccc3c(ccn3C)c2)c(O)cc1O | 29.6 nM (active)
Clc1cccc(-c2nnnn2Cc2cccnc2)c1Cl | inactive
CNC(=O)c1ccc(-c2cnc3ncc(Cc4ccc5ncccc5c4)n3n2)cc1F | inactive
CCNC(=O)Nc1ccc2ncc(Nc3ccc(C)cc3)nc2n1 | 1870 nM (active)
CC(C)(C)c1cc(NC(=O)Nc2ccc(-c3cn4c(n3)sc3cc(OCCN5CCOCC5)ccc34)cc2)no1 | inactive
Cc1cn2cc(C(=O)N(C)CCO)cc(N[C@@H]3CCOc4cccc(C)c43)c2n1 | inactive
CN(C)CC(C)(C)CNc1nn2c(-c3ccccc3)nnc2cc1C1CCC1 | 14800 nM (active)
NC(=O)c1c(OCc2c(F)cc(Br)cc2F)nsc1NC(=O)NCCCCN1CCCC1 | inactive
CC1(C)CC(=O)c2c(C(F)(F)F)nn(-c3ccc(C(N)=O)c(NC4CCC(OC(=O)CN)CC4)c3)c2C1 (configuration not stated) | 264 nM (active)
C=CC(=O)Nc1cccc(Oc2nc(Nc3ccc(N4CCN(C)CC4)cc3)ncc2Cl)c1 | 5260 nM (active)
Nc1cccc(-c2cc3c(Oc4cccc(O)c4)ncnc3[nH]2)c1 | inactive
O=c1c2ccccc2nc2n1CCc1c-2[nH]c2ccccc12 | 18700 nM (active)
C[C@]12CC[C@H](O)CC1=CCC1C2CC[C@]2(C)C(n3cnc4ccccc43)=CCC12 (some centres not stated) | inactive
OCc1ccc(-c2ccc(-c3ccc(CO)s3)o2)s1 | inactive
Clc1ccc2ncc(-c3cccc(NC4CNC4)n3)n2c1 | inactive
CC1(C)CCC(c2ccc(Cl)cc2)=C(CN2CCN(c3ccc(C(=O)NS(=O)(=O)c4ccc(N[C@H](CCN5CCOCC5)CSc5ccccc5)c(S(=O)(=O)C(F)(F)F)c4)cc3)CC2)C1 | 18.7 nM (active)
COc1cc2c(Nc3ccc(NC(=O)c4ccccc4)cc3)ncnc2cc1OCCCN1CCOCC1 | inactive
CC(C)c1noc(N2CCC(COc3ccc(-c4ccc(S(C)(=O)=O)cc4)nc3)CC2)n1 | inactive
CS(=O)(=O)c1ccc(-c2cnc(N)c(C(=O)Nc3ccccc3)n2)cc1 | inactive
NCC(=O)Nc1ccc(-n2nc(C(F)(F)F)cc2-c2ccc3c(ccc4ccccc43)c2)cc1 | inactive
C1Cc2[nH]nc(-c3nn[nH]n3)c2C1 | inactive
O=C(O)CCCc1c[nH]c2ccccc12 | inactive
C[C@]1(CO)CN(c2cc(C(=O)Nc3ccc4c(c3)-c3c(c(C(N)=O)nn3-c3ccc(F)cc3)CC4)c(Cl)cn2)C[C@@]1(C)CO | 1660 nM (active)
CCCNC(=O)Nc1ccc(Oc2ncnc3cc(OC)c(OC)cc23)cc1Cl | inactive
